Our source for the binding signal values is paper PMC5836133, “The intracellular immune receptor Rx1 regulates the DNA-binding activity of a Golden2-like transcription factor”.

Over roughly 16,000 sequences, “e-score” has its median near -0.044; the highest 2% begin near 0.38. The entries come from a sample that favours the highest values as a whole.

This assay addresses T1, GST-NbGlk1(82-244) (Nicotiana benthamiana).
T1 chain: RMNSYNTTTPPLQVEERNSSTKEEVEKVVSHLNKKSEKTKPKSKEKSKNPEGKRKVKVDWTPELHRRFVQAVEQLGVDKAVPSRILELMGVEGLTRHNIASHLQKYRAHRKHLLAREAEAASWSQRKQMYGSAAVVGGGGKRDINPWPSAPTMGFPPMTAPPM
The experiment in a line: protein-binding microarray; NbGlk1 is a Golden2-like transcription factor of Nicotiana benthamiana; high values mean tight binding. To be noted: protein: recombinant; tags: GST (pTH6838); dsDNA, one strand shown.
Turning to CACATATC, the binding signal was 0.207 ± 0.0307 E-score.

ATCGCTTC: the binding signal came to 0.206 ± 0.0242 E-score.

Turning to AGCGATTC, the binding signal worked out at 0.253 ± 0.0595 E-score.

In the case of CACGAATC, the binding signal was 0.332 ± 0.0173 E-score.

For AGAATATC, the binding signal amounted to 0.4346 ± 0.00342 E-score.

On to AGAGAGAT, for which the binding signal was 0.241 ± 0.0533 E-score.

Consider AGATACTG, for which the binding signal amounted to 0.33 ± 0.00398 E-score.

Turning to ATCCTGGC, the binding signal was 0.244 ± 0.119 E-score.

As to ATACAATC, the binding signal came out at 0.274 ± 0.01 E-score.

For the sequence AATCCGCC, the binding signal worked out at 0.372 ± 0.0634 E-score.

Consider CAAAAATC, for which the binding signal is 0.399 ± 0.00565 E-score.

Take AAGATTCG: the binding signal was 0.41 ± 0.0145 E-score.

Take ATTTGTAC: the binding signal came to 0.228 ± 0.0254 E-score.

AGATATTA: the binding signal worked out at 0.379 ± 0.00115 E-score.

Turning to AATATCCG, the binding signal turned out to be 0.426 ± 0.013 E-score.

With ATCTAGTA, the binding signal was found to be 0.316 ± 0.0615 E-score.

For the sequence AATCTTCC, the binding signal stood at 0.361 ± 0.0433 E-score.

For the sequence AGAAATCT, the binding signal amounted to 0.465 ± 0.00635 E-score.

Regarding ATATTCCG, the binding signal worked out at 0.36 ± 0.00732 E-score.

As to ATCCTCCA, the binding signal is 0.285 ± 0.089 E-score.

Turning to CACAGATA, the binding signal is 0.28 ± 0.0657 E-score.

For AATATCCT, the binding signal was 0.389 ± 0.005 E-score.

As to ATATCACC, the binding signal was found to be 0.277 ± 0.0211 E-score.

With AATCGCCT, the binding signal turned out to be 0.225 ± 0.129 E-score.

As to ACTGTAAA, the binding signal came out at 0.2014 ± 0.00123 E-score.

Regarding ATTTTTAG, the binding signal was found to be 0.235 ± 0.0033 E-score.

Take AATCGCGT: the binding signal stood at 0.352 ± 0.0711 E-score.

With ATTCCACC, the binding signal is 0.235 ± 0.0237 E-score.

With ATCTTCAC, the binding signal was 0.352 ± 0.00871 E-score.

Take ATCTCTGG: the binding signal is 0.205 ± 0.0181 E-score.

Turning to AACGCGAT, the binding signal came to 0.341 ± 0.0519 E-score.

ATCTAATG: the binding signal was determined as 0.243 ± 0.0558 E-score.

For the sequence ATTTTCAG, the binding signal turned out to be 0.282 ± 0.0614 E-score.

On to ATATTCTG, for which the binding signal worked out at 0.342 ± 0.04 E-score.

Take ATCTCTTG: the binding signal turned out to be 0.379 ± 0.0245 E-score.

For the sequence ATATATAC, the binding signal worked out at 0.227 ± 0.00145 E-score.

Regarding AATTCCCG, the binding signal is 0.27 ± 0.108 E-score.

With AATCTAAT, the binding signal stood at 0.412 ± 0.0116 E-score.

With AGTAATCG, the binding signal was 0.296 ± 0.00931 E-score.

Take AAATCCTG: the binding signal was determined as 0.4223 ± 0.00332 E-score.

Consider AATCGGCA, for which the binding signal amounted to 0.245 ± 0.0624 E-score.

Take ACAGTATC: the binding signal was found to be 0.304 ± 0.0326 E-score.

Turning to ATCTCAAT, the binding signal came out at 0.245 ± 0.0732 E-score.

Regarding ATTATTAA, the binding signal worked out at 0.205 ± 0.0755 E-score.

As for ATTACGTC, the binding signal was found to be 0.277 ± 0.0973 E-score.

Consider AGATCCGA, for which the binding signal is 0.307 ± 0.0187 E-score.

In the case of AATCGAGA, the binding signal worked out at 0.293 ± 0.0295 E-score.

In the case of AATCCGAA, the binding signal was 0.406 ± 0.0054 E-score.

For AGGCGATC, the binding signal stood at 0.3174 ± 0.0029 E-score.

As for ATATCCAT, the binding signal was 0.43 ± 0.00596 E-score.

As to AATTGCGT, the binding signal amounted to 0.233 ± 0.0124 E-score.

In the case of ATCCTTTA, the binding signal is 0.274 ± 0.0111 E-score.

On to AAAACTTA, for which the binding signal was determined as 0.223 ± 0.0511 E-score.

On to AGAATTAC, for which the binding signal was 0.23 ± 0.0195 E-score.

As to AATCTAGA, the binding signal was found to be 0.452 ± 0.018 E-score.

As for ATTAAATC, the binding signal was 0.217 ± 0.0673 E-score.

ATCCTGAG: the binding signal was found to be 0.23 ± 0.00887 E-score.

On to ATTACGGA, for which the binding signal came out at 0.366 ± 0.0276 E-score.

On to ATCCGCTA, for which the binding signal turned out to be 0.353 ± 0.0323 E-score.

Consider AATATTTG, for which the binding signal turned out to be 0.2529 ± 0.00132 E-score.

As for AAATCTTG, the binding signal was 0.4213 ± 0.00314 E-score.

As to AAATCGAC, the binding signal was 0.341 ± 0.00515 E-score.

CAAATCGC: the binding signal was 0.32 ± 0.038 E-score.

With AGATCGCG, the binding signal turned out to be 0.464 ± 0.00467 E-score.

Take ATCCTCAA: the binding signal came to 0.322 ± 0.0217 E-score.

Regarding AATCTACT, the binding signal came to 0.406 ± 0.0108 E-score.

As for AAATATCG, the binding signal was 0.375 ± 0.0121 E-score.

Take AATATCGG: the binding signal amounted to 0.371 ± 0.0225 E-score.

For the sequence AACAGGAA, the binding signal was 0.207 ± 0.0723 E-score.

Turning to ATCTCACA, the binding signal stood at 0.289 ± 0.0836 E-score.

Take ATCCCGTA: the binding signal was found to be 0.31 ± 0.0475 E-score.

For the sequence ATCCTAAT, the binding signal was 0.248 ± 0.0062 E-score.

With ATCCTTGA, the binding signal stood at 0.218 ± 0.0175 E-score.

For CAATCCTA, the binding signal was determined as 0.288 ± 0.0058 E-score.

In the case of AATCTCTG, the binding signal was 0.3738 ± 0.00333 E-score.

As to AAATCAAT, the binding signal is 0.31 ± 0.0292 E-score.

Turning to ACCGTATC, the binding signal came to 0.274 ± 0.0523 E-score.

Take ATTTTACG: the binding signal came out at 0.213 ± 0.082 E-score.

For the sequence ATCCGGCA, the binding signal is 0.253 ± 0.0503 E-score.

Take ATTCTGAC: the binding signal is 0.242 ± 0.101 E-score.

ATCTTGAA: the binding signal amounted to 0.286 ± 0.0202 E-score.

AAATCCAA: the binding signal came to 0.426 ± 0.042 E-score.

Regarding ATCTCATG, the binding signal came to 0.3181 ± 0.000641 E-score.

AAAATATT: the binding signal was found to be 0.3158 ± 0.000558 E-score.

Regarding ACTCGTAA, the binding signal was 0.247 ± 0.062 E-score.

As to AACGAAAT, the binding signal turned out to be 0.344 ± 0.0502 E-score.
